Molecules are shown by their SMILES. Where “and” joins values, the source holds several entries; their conditions need not be identical. Identical values can stand only once. Inconclusive results are not listed. Entries that show only a call come without a potency. The source holds several records for some structures; these can differ, active in one and inactive in another. Calls of active or inactive are those of the source. Calls follow the shape of the dose curve; as a rule, active = well fitted cell-killing curve with a large enough effect in the repeat runs; inconclusive = weak or mixed curves, or effect the other way; inactive = no such curve, though single readings can be large or run the other way.
Potency is read from the fitted curve at half-maximal effect.

The nature of this experiment: qHTS assay to identify small molecule antagonists of the retinoid-related orphan receptor gamma (ROR-gamma) signaling pathway - cell viability counter screen (AID 1159520). Also: nearly all actives have a fitted effect of over 50% in size. The conditions noted are these: Tet-on RORgamma CHO cells viability, ATP luminescence, 16 h; series mostly up to 92.4 µM. The text has this: U.S. Tox21 Program National Center for Advancing Translational Sciences [NCATS] NIH Chemical Genomics Center [NCGC] U.S. Environmental Protection Agency [EPA] National Institutes of Environmental Health Sciences [NIEHS] National Toxicology Program [NTP] U.S. Food and Drug Administration [FDA] Tox21 Assay Overview: Nuclear steroid hormone receptors are involved in many biological processes including inflammatory responses, cell proliferation, and apoptosis. Environmental factors or compounds disrupting these nuclear receptor pathways and gene expression may promote susceptibility to immunotoxicants and autoimmune diseases. One important group of these expression factors are the retinoid-related orphan receptors. To assess compounds that may interfere with the retinoid-related orphan receptor gamma (ROR-gamma) transcription factor, a cell-based luciferase assay was used. The CHO cell-based assay utilizes a TET-inducible ROR expression factor and ROR response element-LUC reporter gene. Reporter gene activity was induced using Doxycycline Hyclate and measured after 16 hr incubation. Tet-on ROR gamma CHO cells were used to screen against the Tox21 10K compound library for cytotoxicity by measuring the viability of the cells based on the quantitation of the ATP.
Tox21 Assay Protocol Summary: Tet-on ROR gamma CHO cells were dispensed at 1,000 cells in 4 uL of culture medium per well into white wall/solid bottom 1536-well plates using a Multidrop Combi (Thermo Scientific, Waltham, MA) dispenser. Following incubation at 37 C and 5% CO2 for 4 hr, 23 nL of compounds dissolved in DMSO, positive controls or DMSO only were transferred by a Pintool station (Kalypsys, San Diego, CA) and after 2 hr incubation at 37 C, one ul of 1 uM (final concentration) of Doxycycline Hyclate was added to all the wells by using a Flying Reagent Dispenser (FRD) (Aurora Discovery, San Diego, CA). After 16 hr incubation at 37 C and 5% CO2, 5 uL of CellTiter-Glo reagent (Promega Corporation, Madison, WI) was added to each assay plate using FRD. After 30 min incubation at room temperature, luminescence was quantified on a ViewLux plate reader (Perkin Elmer, Waltham, MA).
(In general: Quantitative high-throughput screening tests each substance at several concentrations.)
`CCOCCOC(C)=O`: the Potency entry was “inactive”. For `CCN(CC)C(=S)[S-].CCN(CC)C(=S)[S-].[Zn+2]`, the Potency was 5.4 µM (active).

On to `Clc1ccc(-c2ccccc2)cc1`, for which the Potency result was “inactive”. For the compound `CC(C)OC(=O)C(O)(c1ccc(Cl)cc1)c1ccc(Cl)cc1`, the Potency was 68.6 µM (active).

`c1cc[c]([Sb]([c]2ccccc2)[c]2ccccc2)cc1`: the Potency entry was “inactive”. In the case of `C[C@H]1CC[C@@H]2[C@@H](C)[C@H]3[C@H](C[C@H]4[C@@H]5CC=C6CC(O[C@@H]7O[C@H](CO)[C@H](O)[C@H](O[C@@H]8O[C@H](CO)[C@@H](O)[C@H](O)[C@H]8O)[C@H]7O[C@H]7O[C@@H](C)[C@H](O)[C@@H](O)[C@H]7O)CC[C@]6(C)[C@H]5CC[C@]34C)N2C1` (stereo not given in full), the Potency is 28.2 µM (active). In the case of `c1ccc2c(c1)OCC(C1=NCCN1)O2` (stereo not given), the Potency entry was “inactive”. On to `COC12CC[C@@]3(C[C@@H]1C(C)(O)C(C)(C)C)[C@H]1Cc4ccc(O)c5c4[C@@]3(CCN1CC1CC1)[C@H]2O5` (stereo not given in full), for which the Potency is 60.7 µM (active). In the case of `Nc1c(Oc2ccccc2)cc(O)c2c1C(=O)c1ccccc1C2=O`, the Potency result was “inactive”. For `Cl/C=C\CCl`, the Potency result was “inactive”. Take `CC(C)(COCC1CO1)COCC1CO1` (stereo not given): the Potency entry was “inactive”.

As to `CCCCCCCCCCBr`, the Potency entry was “inactive”.

As to `C[C@@H](Oc1ccc(Cl)cc1Cl)C(=O)O`, the Potency result is “inactive”.

`CCc1ccccc1C`: the Potency result is “inactive”. For `Nc1ccccc1C(=O)OC/C=C/c1ccccc1`, the Potency result is “inactive”. Under `CCSC(C)CC1CC(=O)C(/C(CC)=N/OC/C=C/Cl)=C(O)C1` (stereo not given) stands “inactive”. In the case of `COC(=O)N(C(=O)N1COC2(C(=O)OC)Cc3cc(Cl)ccc3C2=N1)c1ccc(OC(F)(F)F)cc1` (stereo not given), the Potency result is “inactive”. Regarding `CC[C@H]1C[C@@H]2C[C@H]3c4[nH]c5ccc(OC)cc5c4CCN(C2)[C@@H]13`, the Potency result was “inactive”. Under `Clc1ccc(COC(Cn2ccnc2)c2ccc(Cl)cc2Cl)cc1` (stereo not given) stands 45.3 µM (active) and 60.9 µM (active). Take `ClCCN1CCOCC1`: the Potency result was “inactive”. Consider `N#Cc1c(-c2ccc(Cl)cc2)[nH]c(C(F)(F)F)c1Br`, for which the Potency was 0.611 µM (active). As to `Clc1ccc(C(c2ccc(Cl)cc2)C(Cl)(Cl)Cl)cc1`, the Potency is 61.6 µM (active) and inactive. As for `CC1CCC(C(C)C)C(OC(=O)c2ccccc2N)C1` (stereo not given), the Potency is 53.7 µM (active).

Consider `O=C/C(Cl)=C(/Cl)C(=O)O`, for which the Potency was 48.5 µM (active) and 34.4 µM (active). For the compound `Fc1cccc(Cl)c1CCl`, the Potency entry was “inactive”. To `O=C(CCl)Nc1ccccc1` belongs 27.3 µM (active). For `CN(C)C(=S)S`, the Potency is 6.11 µM (active). To `Cc1cc(SCc2sc(-c3ccc(C(F)(F)F)c(F)c3)nc2C)ccc1OCC(=O)O` belongs “inactive”; to `C[C@@H]1O[C@@H](O[C@H]2C[C@@H](O)[C@]3(CO)[C@H]4[C@H](O)C[C@]5(C)[C@@H](C6=CC(=O)OC6)CC[C@]5(O)[C@@H]4CC[C@]3(O)C2)[C@H](O)[C@H](O)[C@H]1O`, “inactive”; to `CNC(C)Cc1ccc2c(c1)OCO2` (stereo not given), “inactive”. Under `CC(Cl)CN(C)C` (stereo not given) stands “inactive”. Turning to `CC(C)CBr`, the Potency entry was “inactive”. Under `c1ccc2c(c1)[nH]c1cnccc12` stands “inactive”. As to `Fc1ccc(Oc2ccnc3cc(Cl)cc(Cl)c23)cc1`, the Potency result was “inactive”. Regarding `Nc1ccc(Cc2ccc(N)c(Cl)c2)cc1Cl`, the Potency entry is “inactive”. Turning to `Oc1ccccc1Br`, the Potency result is “inactive”. To `C=CC(=O)OCCCCOC(=O)C=C` belongs 19.3 µM (active); to `CC(C)CCCCCCCOP(=O)(Oc1ccccc1)Oc1ccccc1`, “inactive”; to `CCN(CC)c1c([N+](=O)[O-])cc(C(F)(F)F)c(N)c1[N+](=O)[O-]`, “inactive”.

`N#CSCSC#N`: the Potency was 15.7 µM (active) and 4.28 µM (active).

The values above are taken from PubChem BioAssay (Tox21).
